Consider 14 compounds from PubChem BioAssay.

Activity calls are given as the source filed them.

Assay [1] deals with PRMT1 (protein arginine N-methyltransferase 1). Kind of assay: small molecules binding arginine methyltransferase PRMT1 – biochemical, small-molecule microarray, 635 nm fluorescence, primary screen (AID 1088).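 Further: binding of Prmt1 protein to compounds spotted on small-molecule microarray slides.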 The settings on record: higher = more signal.
Assay [2] in a line: growth effects on S. cerevisiae YJM789 – YJM789 clinical isolate, OD600, 24 h, basal, primary screen (AID 1089).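 Further: growth of clinical yeast isolate S. cerevisiae YJM 789 seeded 1000 cells per well; test concentration not given here.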 The settings on record: higher = more signal, called active from +8 up or from −8 down.
A short description of assay [3]: S. pombe growth modifiers, basal conditions – strain 972, OD600, 24 h, no modulator, primary screen (AID 1090).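 Further: basal condition with compound alone and no growth modifier present; test concentration not given here.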 The settings on record: S. pombe 972 growth, higher = more signal, called active from +8 up or from −8 down.
Assay [4] can be described thus: budding yeast growth modifiers under rapamycin – strain BY4716, OD600, 96 h, primary screen (AID 1091). Further: test concentration not given here. The settings on record: S. cerevisiae BY4716 + rapamycin, higher = more signal, called active from +8 up or from −8 down.
Assay [5] deals with Torsin-1A-interacting protein 2 (Homo sapiens) (UniProt Q8NFQ8). Kind of assay: small molecules binding lysate-expressed LULL1 – cell lysate, human LULL1 lysate, 635/667 nm fluorescence, primary screen (AID 1092).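 Further: probe is lysate of COS7 cells overexpressing human LULL1; score merges per-feature 667 nm fluorescence with signal-to-noise.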 The settings on record: small-molecule microarray, hLULL1 lysate binding, 635 nm fluorescence; higher = more signal.
Torsin-1A-interacting protein 2 (Homo sapiens), sequence (Q8NFQ8 whole entry, looked up): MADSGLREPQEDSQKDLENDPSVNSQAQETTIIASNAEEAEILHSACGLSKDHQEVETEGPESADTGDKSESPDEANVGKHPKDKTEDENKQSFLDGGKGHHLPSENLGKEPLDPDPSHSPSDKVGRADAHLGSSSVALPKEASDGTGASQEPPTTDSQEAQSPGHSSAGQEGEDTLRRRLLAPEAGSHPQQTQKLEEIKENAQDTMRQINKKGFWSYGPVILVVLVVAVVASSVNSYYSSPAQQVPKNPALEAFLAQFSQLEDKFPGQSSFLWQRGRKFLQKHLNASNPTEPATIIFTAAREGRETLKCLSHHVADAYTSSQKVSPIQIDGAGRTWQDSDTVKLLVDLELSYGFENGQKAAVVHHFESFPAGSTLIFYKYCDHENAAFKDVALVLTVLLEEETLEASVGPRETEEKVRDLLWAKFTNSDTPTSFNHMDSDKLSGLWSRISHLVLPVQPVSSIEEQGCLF
Assay [6] can be described thus: optical density change of DRC41 E. coli – strain DRC41, OD650, 24 h, E. coli filamentation project, primary screen (AID 1093).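 Further: MC1000 strain lacking acrAB efflux and sulA so SOS filamentation is blocked; test concentration not given here.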 The settings on record: E. coli DRC41 growth, higher = more signal, called active from +8 up or from −8 down.
Assay [7] can be described thus: probe aLefty2 binding to arrayed compounds – biochemical, biotinylated probe, 635/667 nm fluorescence, primary screen (AID 1094).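 Further: score merges spot fluorescence near 667 nm with spot signal-to-noise ratio.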 The settings on record: small-molecule microarray, higher = more signal.
Assay [8] has as its system Noggin (protein binding on small-molecule microarray). Kind of assay: small molecules binding Noggin protein – biochemical, 635/667 nm fluorescence, primary screen (AID 1095).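 Further: score merges 667 nm feature fluorescence with signal to noise over triplicate slides.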 The settings on record: 635 nm fluorescence, higher = more signal.
Assay [9] deals with Neurogenic locus notch homolog protein 3 (Homo sapiens) (UniProt Q9UM47). Kind of assay: small molecules binding NOTCH3 protein – biochemical, 635/667 nm fluorescence, primary screen (AID 1096). The settings on record: small-molecule microarray, 635 nm fluorescence, higher = more signal.
Neurogenic locus notch homolog protein 3 (Homo sapiens), sequence (Q9UM47 whole entry, looked up): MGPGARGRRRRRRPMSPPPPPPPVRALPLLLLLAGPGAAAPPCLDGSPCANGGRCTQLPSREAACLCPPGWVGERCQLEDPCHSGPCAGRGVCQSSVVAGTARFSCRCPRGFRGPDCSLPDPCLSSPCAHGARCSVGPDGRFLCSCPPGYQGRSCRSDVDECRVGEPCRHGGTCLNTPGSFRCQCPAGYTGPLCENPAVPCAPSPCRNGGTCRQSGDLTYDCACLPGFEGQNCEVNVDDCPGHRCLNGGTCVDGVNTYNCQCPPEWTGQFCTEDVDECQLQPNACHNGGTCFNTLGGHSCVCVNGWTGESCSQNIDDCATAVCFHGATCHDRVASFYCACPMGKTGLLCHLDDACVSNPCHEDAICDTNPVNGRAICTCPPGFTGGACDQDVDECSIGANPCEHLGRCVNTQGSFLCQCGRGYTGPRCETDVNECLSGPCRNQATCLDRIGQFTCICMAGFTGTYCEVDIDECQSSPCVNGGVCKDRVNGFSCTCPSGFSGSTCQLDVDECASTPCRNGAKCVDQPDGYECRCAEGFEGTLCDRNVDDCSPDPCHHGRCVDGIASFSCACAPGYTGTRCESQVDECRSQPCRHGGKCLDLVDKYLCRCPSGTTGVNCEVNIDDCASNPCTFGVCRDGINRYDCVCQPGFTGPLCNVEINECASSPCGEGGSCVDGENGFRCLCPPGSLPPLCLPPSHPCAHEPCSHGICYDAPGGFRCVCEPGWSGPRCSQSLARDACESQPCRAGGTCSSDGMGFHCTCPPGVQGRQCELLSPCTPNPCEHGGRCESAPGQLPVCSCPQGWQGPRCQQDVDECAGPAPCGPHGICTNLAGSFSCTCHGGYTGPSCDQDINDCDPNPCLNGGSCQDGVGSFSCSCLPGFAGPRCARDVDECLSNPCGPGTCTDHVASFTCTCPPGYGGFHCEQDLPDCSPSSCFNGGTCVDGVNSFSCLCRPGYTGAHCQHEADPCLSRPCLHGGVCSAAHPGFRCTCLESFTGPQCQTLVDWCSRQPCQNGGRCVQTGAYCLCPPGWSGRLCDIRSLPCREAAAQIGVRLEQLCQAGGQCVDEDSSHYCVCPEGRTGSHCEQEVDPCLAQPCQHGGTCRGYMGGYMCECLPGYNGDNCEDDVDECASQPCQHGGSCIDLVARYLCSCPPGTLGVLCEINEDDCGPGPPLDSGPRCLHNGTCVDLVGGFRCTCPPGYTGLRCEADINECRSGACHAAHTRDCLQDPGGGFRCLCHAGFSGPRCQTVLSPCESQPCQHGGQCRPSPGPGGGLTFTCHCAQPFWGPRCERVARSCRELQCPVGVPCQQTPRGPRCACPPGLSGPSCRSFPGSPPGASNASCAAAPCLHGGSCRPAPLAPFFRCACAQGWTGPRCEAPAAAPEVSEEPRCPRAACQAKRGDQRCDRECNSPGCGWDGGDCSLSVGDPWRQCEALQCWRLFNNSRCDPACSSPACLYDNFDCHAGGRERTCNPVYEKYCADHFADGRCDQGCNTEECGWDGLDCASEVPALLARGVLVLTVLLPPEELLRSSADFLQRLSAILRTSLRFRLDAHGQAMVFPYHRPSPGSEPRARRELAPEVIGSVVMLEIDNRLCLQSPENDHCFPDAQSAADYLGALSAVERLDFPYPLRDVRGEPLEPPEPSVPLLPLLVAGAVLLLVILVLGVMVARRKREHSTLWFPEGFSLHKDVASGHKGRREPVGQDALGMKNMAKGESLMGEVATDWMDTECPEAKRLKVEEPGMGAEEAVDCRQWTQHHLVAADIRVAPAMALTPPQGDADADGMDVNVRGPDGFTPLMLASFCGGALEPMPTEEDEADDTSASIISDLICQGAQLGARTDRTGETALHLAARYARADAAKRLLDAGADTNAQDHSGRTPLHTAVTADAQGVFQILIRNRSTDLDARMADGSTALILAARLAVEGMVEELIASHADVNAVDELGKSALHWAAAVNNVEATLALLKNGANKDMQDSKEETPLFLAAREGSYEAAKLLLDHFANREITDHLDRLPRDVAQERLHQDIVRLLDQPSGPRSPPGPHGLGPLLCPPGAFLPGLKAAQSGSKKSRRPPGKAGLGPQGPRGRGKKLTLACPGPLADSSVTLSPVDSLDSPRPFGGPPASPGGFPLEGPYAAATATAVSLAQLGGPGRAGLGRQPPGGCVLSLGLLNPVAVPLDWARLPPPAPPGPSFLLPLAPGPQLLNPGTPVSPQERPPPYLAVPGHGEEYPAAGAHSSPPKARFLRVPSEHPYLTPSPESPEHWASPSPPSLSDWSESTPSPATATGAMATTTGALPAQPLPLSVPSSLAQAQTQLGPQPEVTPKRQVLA
The nature of assay [10]: probe aEGFR binding to arrayed compounds – biochemical, biotinylated probe, 635/667 nm fluorescence, primary screen (AID 1097).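 Further: probe is a biotinylated anti-EGFR antibody binding compounds printed on slides; score combines fluorescence near 667 nm and signal to noise of each spot.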 The settings on record: small-molecule microarray, higher = more signal.

With `OC([C@@H]1CC(c2ccccc2)=NO1)[C@H]1CC(c2ccccc2)=NO1` (stereo not given in full), the composite z-score is -0.629 in [1]; 0.299 in [5]; -0.0748 in assay [7]; 0.281 in assay [8]; -0.158 in assay [9]; 0.0655 in assay [10]. Further, the z-score is 0.784 (inactive) in assay [2], -0.786 (inactive) in [3], 1.55 (inactive) in assay [4] and 2.52 (inactive) in assay [6].
As for `C#CCN(Cc1ccccc1Br)C(/C=C/c1ccccc1)CO` (stereo not given), the composite z-score in assay [1] was -0.69; in [5] it was 0.123; in assay [7] it was -0.144; in [8] it was -0.193; in assay [9], -0.598; in assay [10] it was -0.277. Besides, the z-score in assay [2] was -2.9 (inactive); in assay [3], -19.4 (active); in assay [4], 0.934 (inactive); in assay [6] it was 0.556 (inactive).
With `COc1ccc(C(=O)Nc2ccc(CN3C(=O)[C@@]4(O[C@@H](CC(=O)N5CCC[C@H]5CO)[C@H]([Si](C)(C)c5ccc(OC)cc5)[C@H]4C)c4ccccc43)cc2)cc1`, the composite z-score is 1.55 in [1]; 2.07 in [5]; -0.0134 in [7]; 1.05 in assay [8]; 1.09 in [9]; 0.131 in [10]. Moreover, the z-score in assay [2] is -0.466 (inactive); in assay [3], -0.838 (inactive); in assay [4] it was -0.436 (inactive); in assay [6], 0.632 (inactive).
For `Cc1ccc(S[C@]2(C(=O)NCC(C)C)CC(=O)N(Cc3cc(C(F)(F)F)cc(C(F)(F)F)c3)[C@@H]2c2ccc(CO)cc2I)cc1`, the composite z-score in assay [1] is 0.714; in [5], 0.736; in assay [7], 0.31; in [8] it was -2.5; in assay [9] it was -0.332; in assay [10], -0.0824. Moreover, the z-score is -1.79 (inactive) in assay [2], -1.94 (inactive) in assay [3], 0.651 (inactive) in assay [4] and -0.161 (inactive) in [6].
As to `CC(C)(C)OC(=O)CC[C@]12N=C(c3ccc(OCCCO)cc3)O[C@H]1c1ccccc1N(CCS(=O)(=O)c1ccccc1)C2=O`, the composite z-score in [1] was found to be 1.55; in assay [5], 3.17; in assay [7], 0.101; in assay [8], 0.905; in assay [9], 1.1; in assay [10], 0.0288. Further, the z-score in assay [2] was 1.03 (inactive); in [3], 1.65 (inactive); in assay [4], 0.246 (inactive); in [6] it was 0.522 (inactive).
For `C=C(COC)/C(=C/C[C@@H](OC(C)=O)c1ccc(CO)o1)c1cnc2ccccc2c1`, the composite z-score was found to be 1.54 in assay [1]; 0.612 in [5]; 0.0624 in assay [7]; 1.72 in [8]; 1.04 in [9]; 0.0821 in assay [10]. Besides, the z-score in [2] was 1.17 (inactive); in [3], -0.721 (inactive); in assay [4], 0.951 (inactive); in [6], 1.27 (inactive).
Turning to `CN1C(=O)[C@]2(Cc3ccccc3)N=C(c3ccc(OCCCO)cc3)O[C@@H]2c2ccccc21`, the composite z-score was 1.55 in assay [1]; 3.14 in [5]; -0.0354 in assay [7]; 1.34 in assay [8]; 0.845 in [9]; 0.0492 in assay [10]. Further, the z-score in [2] is -0.112 (inactive); in [3], -3.36 (inactive); in assay [4], 2.26 (inactive); in assay [6], -0.538 (inactive).
Regarding `C=C(CCCC)/C(=C/C[C@@H](OC(C)=O)c1ccccc1OCCO)c1cnc2ccccc2c1`, the composite z-score in assay [1] is 1.3; in assay [5] it was 1.1; in assay [7], -0.0208; in assay [8], 0.61; in assay [9], 0.513; in assay [10], -0.0675. Moreover, the z-score is 0.182 (inactive) in [2], -0.727 (inactive) in [3], 0.0058 (inactive) in assay [4] and 0.468 (inactive) in assay [6].
For `O=C1OCCC/C=C\[C@H]2OC34C=CCN(CCN5CCOCC5)C(=O)[C@H]3N(CCCO)C(=O)[C@@H]4C12` (stereo not given in full), the composite z-score was -0.622 in assay [1]; 3.54 in assay [5]; -0.381 in [7]; -0.813 in assay [8]; -0.93 in [9]; -0.199 in assay [10]. The z-score is -1.35 (inactive) in [2], -0.632 (inactive) in assay [3], -0.595 (inactive) in assay [4] and -0.44 (inactive) in [6].
With `CCCC=C(CCC)[C@@H](NS(=O)(=O)c1cccs1)c1ccc(C(=O)OC)cc1`, the composite z-score was 0.946 in assay [1]; 3.43 in assay [5]; -0.0375 in assay [7]; -0.213 in assay [8]; 0.882 in assay [9]; -0.11 in assay [10]. The z-score in [2] was 0.212 (inactive); in assay [3], -1.19 (inactive); in [4], 0.602 (inactive); in assay [6] it was -0.0839 (inactive).
Turning to `C=C(/C(=C/C[C@@H](OC(C)=O)c1ccc(OCCO)cc1)c1cnc2ccccc2c1)C(C)C`, the composite z-score in assay [1] was 1.26; in assay [5], 1.06; in [7], -0.197; in assay [8] it was 0.655; in assay [9], 0.676; in assay [10] it was -0.146. Besides, the z-score in assay [2] was -0.0424 (inactive); in assay [3] it was -1.56 (inactive); in [4], -0.234 (inactive); in assay [6], 0.762 (inactive).
For the compound `C[N+](C)(C)CCCC[C@@H]1NC(=O)[C@@H]2C[C@H](C(=O)NCCCCCN)[C@H](c3cccc(OCCO)c3)N2C1=O`, the composite z-score was 1.28 in assay [1]; 2.15 in assay [5]; 0.231 in [7]; -0.0236 in [8]; 0.182 in assay [9]; -0.0037 in assay [10]. For the same compound, the z-score in [2] was -0.465 (inactive); in assay [3], -2.09 (inactive); in [4] it was 0.371 (inactive); in [6], -0.291 (inactive).
On to `C=CCOC(=O)[C@H]1[C@@H]2C(=O)O[C@@H](c3ccccc3)[C@@H](c3ccccc3)N2[C@@H](c2ccc(OCCOC(=O)[C@@H]3C[C@@H]4C(=O)N[C@@H](CCCC[N+](C)(C)C)C(=O)N4[C@@H]3c3ccc(O)cc3)cc2)[C@]12C(=O)Nc1ccccc12`, for which the composite z-score in assay [1] is 1.55; in [5], 2.84; in [7], 0.236; in assay [8], 1.64; in assay [9] it was 1.12; in [10], -0.0663. Further, the z-score is -1.27 (inactive) in assay [2], -3.66 (inactive) in [3], -1.02 (inactive) in assay [4] and 0.155 (inactive) in assay [6].
As to `COc1ccc(C(=O)Nc2ccc(CN3C(=O)[C@@]4(O[C@@H](CCn5cc([C@H](O)c6ccccc6)nn5)[C@H]([Si](C)(C)c5ccc(OC)cc5)[C@H]4C)c4ccccc43)cc2)cc1`, the composite z-score is 1.46 in [1]; 1.11 in [5]; -0.136 in assay [7]; 0.323 in assay [8]; 0.378 in [9]; -0.134 in assay [10]. The z-score is 0.188 (inactive) in assay [2], -0.807 (inactive) in assay [3], 1.66 (inactive) in assay [4] and -0.351 (inactive) in assay [6].
